Screens as filed in PubChem BioAssay.
DUX4 inh – DUX4-mediated transcription inhibition; 293T-iDUX4 ZSCAN4-Gaussia luciferase reporter, 24 h; active compounds read low; activity change, negative = inhibition, % (no concentration beside the values); 37,000 compounds, 0.8% hits;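 active = mean inhibition of at least 10% in the main channel, exceeding the control channel by a set limit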;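 also: 0% = median of neutral control wells and -100% = median of positive control wells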
An asterisk follows results filed as active; ! = repeats disagree. Shown is part of a subset that was picked to be rich in hits.

SMILES	DUX4 inh
CC(=O)N1C[C@@H]2N[C@H](C1)C2c1ccc(-c2ccccc2)cc1 (some centres undefined)	1.0
C[C@@H]1CN([C@@H](C)CO)C(=O)CCCn2nncc2CO[C@@H]1CN(C)Cc1ccc(C(=O)O)cc1	2.7
COc1cccc(S(=O)(=O)N2[C@@H]3CNC[C@H]2C3c2ccc(-c3ccccc3F)cc2)c1 (some centres undefined)	3.4
COCC#Cc1ccc([C@H]2[C@@H](CO)N3CCCCN(S(=O)(=O)c4ccc(OC)cc4)C[C@H]23)cc1	2.7
COc1ccc2c3c(n(C)c2c1)[C@H](CO)N(Cc1ccncc1)CC31CCN(C(=O)C2CC2)CC1	0.9
C[C@@H]1CN([C@@H](C)CO)C(=O)c2ccccc2-c2ccccc2CO[C@@H]1CN(C)Cc1ccc(Cl)c(Cl)c1	-30.7*
COc1ccc2c3c([nH]c2c1)[C@H](CO)N(C)CC31CN(C(=O)NC(C)C)C1	14.1
CC[C@@H]1C/C=C\C[C@@H](c2ccc(F)cc2)NC(=O)CCC(=O)N1	-2.9
O=C(Nc1ccccc1)N1C[C@@H]2N[C@H](C1)C2c1ccc(-c2cccnc2)cc1 (some centres undefined)	-52.2*
COc1ccc2c3c([nH]c2c1)[C@@H](CO)N(Cc1ccc(Cl)cc1)CC31CCN(C(=O)CN(C)C)CC1	-0.1
O=S(=O)(Cc1ccccc1)N1CCCCN2[C@H](CO)[C@@H](c3ccc(-c4ccc(F)cc4)cc3)[C@@H]2C1	-31.6*
O=C(C1CCCC1)N1CC2(C1)[C@@H](c1ccccc1)[C@@H](CO)N2C(=O)CC1CC1	-0.5
COc1cccc(S(=O)(=O)N2CCCCN3[C@@H](CO)[C@@H](c4ccc(C#CCC(C)C)cc4)[C@@H]3C2)c1	-29.8*
N#Cc1cccc(-c2ccc(C3[C@@H]4CN(C(=O)c5ccncc5)C[C@H]3N4)cc2)c1 (some centres undefined)	1.2
CCCNC(=O)N1CC2(CN(C)C2)c2c([nH]c3cc(OC)ccc23)[C@H]1CO	8.6
COc1ccccc1C#Cc1ccc2c(c1)[C@@H]1[C@@H](CCN1C(=O)c1ccc(F)cc1)[C@@H](CO)N2	-0.4
COc1ccc2c3c(n(C)c2c1)[C@@H](CO)N(C(=O)c1ccccc1)CC31CN(C)C1	5.9
C[C@@H]1CN([C@H](C)CO)C(=O)CCCn2cc(nn2)CO[C@H]1CN(C)Cc1ccc(Cl)c(Cl)c1	3.8
CO[C@H]1CN(C)C(=O)c2ccc(NC(=O)Cc3ccccc3)cc2OC[C@H](C)N(C(C)=O)C[C@H]1C	-2.3
C[C@H](CO)N1C[C@H](C)[C@@H](CN(C)Cc2ccncc2)OCc2ccccc2-c2c(n(C)c3ccccc23)C1=O	10.9
O=C(C[C@H]1C[C@H]2c3cc(NC(=O)Cc4ccncc4)ccc3O[C@H]2[C@@H](CO)O1)NCc1cc(F)ccc1F	-21.3*
COc1ccc2c3c([nH]c2c1)[C@@H](CO)N(Cc1ccccc1F)CC31CN(C)C1	-9.2
Cc1cccc(S(=O)(=O)N2CCCCN3[C@H](C2)[C@H](c2ccc(C#C[C@@H](C)O)cc2)[C@@H]3CO)c1	4.3
O=C(C[C@H]1CC[C@H](NS(=O)(=O)c2ccc(F)cc2)[C@@H](CO)O1)NC1CCCCC1	4.1
COc1ccc2c3c(n(C)c2c1)[C@H](CO)N(C(=O)c1cccc(F)c1)CC31CCN(CC2CC2)CC1	10.3
SMILES	DUX4 inh
COc1ccc(S(=O)(=O)Nc2ccc3c(c2)C(=O)N([C@H](C)CO)C[C@@H](C)[C@@H](CN(C)C(=O)CCC(F)(F)F)OCCCC[C@@H](C)O3)cc1	-3.5
Cc1ccccc1S(=O)(=O)N1CCCCN2[C@H](CO)[C@@H](c3ccc(-c4cccnc4)cc3)[C@H]2C1	-5.1
CC(C)(C)S(=O)N1Cc2cc(C(=O)O)nc(-c3cccc(C#CCC4CCCC4)c3)c2[C@@H]1CCO (some centres undefined)	0.9
COc1ccc2c3c(n(C)c2c1)[C@@H](CO)N(C(=O)c1ccccn1)CC31CN(C(=O)Cc2ccccc2)C1	-5.2
CCC(=O)N1[C@H](CO)[C@H](c2ccc(C3=CCCC3)cc2)[C@H]1CNCC1CCCC1	4.2
C/C=C/c1ccc([C@@H]2[C@@H](CO)N(C(C)=O)C23CN(C(=O)c2ccncc2)C3)cc1	-0.4
C/C=C/c1ccc(C2[C@@H]3CN(Cc4cccc(OC)c4)C[C@H]2N3)cc1 (some centres undefined)	-5.0
CCS(=O)(=O)N1CC2(CN(Cc3ccc4c(c3)OCO4)[C@@H](CO)c3[nH]c4cc(OC)ccc4c32)C1	-8.3
CO[C@H]1CN(C)C(=O)c2cc(NC(=O)Nc3cccc(F)c3)ccc2OC[C@H](C)N(C(=O)C2CC2)C[C@@H]1C	-0.8
CCCNC(=O)N1CC2(CN(Cc3ccc(F)cc3)C2)c2c([nH]c3cc(OC)ccc23)[C@@H]1CO	-37.4*
COc1ccc2c3c([nH]c2c1)[C@H](CO)N(Cc1ccccc1Cl)CC31CCN(C(C)=O)CC1	-28.0*
CCCC(=O)N1CC2(C1)CN(C(=O)CC1CC1)[C@@H](CO)c1c2c2ccc(OC)cc2n1C	10.2
OC[C@H]1[C@@H](c2ccc(-c3cccc(F)c3)cc2)[C@H]2CN(Cc3cncnc3)CCCCN21	4.5
CC=Cc1ccc2n(c1=O)C[C@@H]1[C@@H](CO)[C@H](C(=O)NC3CCC3)N(S(C)(=O)=O)[C@H]21 (mixture of isomers)	0.4
CCCC(=O)N1CCC2(CC1)CN(Cc1ccc(Cl)cc1)[C@H](CO)c1[nH]c3cc(OC)ccc3c12	-63.4*
CO[C@H]1CN(C)C(=O)c2ccc(NC(C)=O)cc2OC[C@@H](C)N(Cc2cccnc2)C[C@@H]1C	0.0
C[C@H]1CN([C@@H](C)CO)C(=O)c2c(c3ccccc3n2C)-c2ccccc2CO[C@@H]1CN(C)Cc1ccncc1	5.3
O=C(NCc1ccc(F)cc1)[C@@H]1[C@@H](CO)[C@@H]2Cn3c(cccc3=O)[C@H]1N2CC1CC1	0.5
Cc1cccc(S(=O)(=O)N2CCCCN3[C@H](CO)[C@@H](c4ccc(C#C[C@@H](C)O)cc4)[C@H]3C2)c1	11.5
CO[C@@H]1CN(C)C(=O)c2ccc(NS(C)(=O)=O)cc2OC[C@H](C)N(Cc2ccccn2)C[C@H]1C	0.6
Cc1cc(C(=O)Nc2ccc3c(c2)C(=O)N(C)[C@@H]2CC[C@@H](CC(=O)NC4CCCC4)O[C@H]2CO3)no1	1.7
C[C@H](CO)N1C[C@H](C)[C@H](CN(C)Cc2ccccc2C(F)(F)F)OCc2ccccc2-c2c(n(C)c3ccccc23)C1=O	-59.4*
COc1ccc(C#Cc2ccc3c(c2)[C@H]2[C@H](CCN2C(=O)c2ccccc2F)[C@H](CO)N3)cc1	-31.6*
C[C@@H]1COCn2nncc2CCCC(=O)N1	-0.4
O=C(C[C@@H]1C[C@@H]2c3cc(NC(=O)c4ccc5c(c4)OCO5)ccc3O[C@@H]2[C@@H](CO)O1)NCc1cc(F)ccc1F	-5.3
COCCNC(=O)[C@H]1[C@H](CO)[C@H]2Cn3c(ccc(-c4ccccc4OC)c3=O)[C@H]2N1C(=O)C1CCC1	5.0
Cc1cccc(-c2ccc(C3[C@@H]4CN(C(=O)Cc5ccncc5)C[C@H]3N4)cc2)c1 (some centres undefined)	1.2
COc1ccccc1C(=O)N1C[C@@H]2[C@H](c3ccccc31)[C@H](CO)N2CC1CCOCC1	2.9
C[C@H](CO)N1C[C@H](C)[C@@H](CN(C)C(=O)[C@H]2CCCN2C)OCc2ccccc2-c2c(n(C)c3ccccc23)C1=O	17.1
C[C@@H]1CN([C@@H](C)CO)C(=O)c2ccccc2-c2ccccc2CO[C@@H]1CN(C)Cc1ccc(-c2ccccc2)cc1	-29.3*
